Reference: publication PMC4552634, “A New Set of Chemical Starting Points with Plasmodium falciparum Transmission-Blocking Potential for Antimalarial Drug Discovery” (PLoS ONE, 2015)
The campaign covered roughly 13,000 compounds. About 3,200 (25%) showed an effect of 50% or more. This is one part of the list.

The compounds below were run on P. falciparum stage V gametocytes. Details: 48 h, 5 µM; inhibitor.
Set-up: BacTiter-Glo ATP luminescence viability of purified stage V gametocytes in 384-well plates, per cent inhibition versus DMSO

Compound | % Inhibition
Cc1cc(NCCCCCCN)nc(Nc2ccc(Cl)cc2)n1 [TCMDC-138191] | 54.5%
Oc1ccc(-c2cc(COc3ccccc3C(F)(F)F)c(C3=CCNCC3)cc2COc2ccccc2C(F)(F)F)cc1 [TCMDC-134520] | 89.52%
Cc1ccc(S(=O)(=O)N(CCCNCc2cccc(O)c2)c2ccccc2)cc1 [TCMDC-138022] | 66.9%
Cc1cc2ncc(C(N)=O)c(Nc3ccc(N4CCOCC4)cc3)c2cc1S(C)(=O)=O.Cl [TCMDC-135825] | -8.581%
O=C(Nc1ccc([N+](=O)[O-])cc1)Nc1cc(OCC(F)(F)F)cc(OCC(F)(F)F)c1 [TCMDC-124533] | 87.27%
CN(C)c1ccc(CN2CCC(CNC(=O)c3cc(-c4cccc(C(F)(F)F)c4)cs3)C2)cc1 (stereo not drawn) [TCMDC-134452] | 29.06%
Cc1cc(NC(=O)Nc2cccc(C#N)c2)c2ccccc2n1 [TCMDC-138953] | 4.681%
Cc1[nH]c(/C=C2\C(=O)Nc3ccc(S(=O)(=O)Cc4c(Cl)cccc4Cl)cc32)c(C)c1C(=O)N1CCC[C@@H]1CN1CCCC1 [TCMDC-125885] | 103.4%
O=C(Nc1ccc(OC2CCN(Cc3ccc(F)cc3)C2)c(Cl)c1)c1ccc(F)cc1 (stereo not shown) [TCMDC-133763] | 12.34%
COc1cc2c(cc1C(F)(F)F)N(C(=O)Nc1cc(F)c(F)c(-c3cccnc3)c1)CC2 [TCMDC-139061] | 5.239%
CCc1sc(N2CCN(C)CC2)nc1C(=O)NCCc1ccc(Cl)c(Cl)c1 [TCMDC-134296] | 25.24%
CN(c1cc(NC(=O)c2ccc(F)cc2)ccn1)C1CCN(Cc2cccc(O)c2)CC1 [TCMDC-134966] | -19%
CN1CCCC1CCOc1ccc2c(c1)N(C(=O)Nc1cc(Br)cc(C(F)(F)F)c1)CC2 (stereo not shown) [TCMDC-140247] | 47.25%
CN1CCN(c2ccc(Nc3nccc(-c4cnn5ncccc45)n3)cc2Cl)CC1 [TCMDC-138688] | 55.04%
CCOC(=O)c1nc2ccc(SC3CCCCC3)cn2c1Br [TCMDC-138030] | 0.4377%
COc1cccc(C=Cc2nc(=O)c3ccccc3o2)c1OC [TCMDC-124577] | 34.84%
N=c1ccn(CC(=NO)c2ccc(Cl)c(Cl)c2)cc1 [TCMDC-139033] | -35.74%
O=C(O)C[C@H](NC(=O)[C@@H]1CCCN1C(=O)c1cccc(-c2ccc(Cl)c(Cl)c2)c1)C(=O)O [TCMDC-140511] | 4.214%
O=C(Nc1ccc(N2CCN(Cc3c[nH]c4cc(F)ccc34)CC2)cc1)c1ccccc1-c1ccc(C(F)(F)F)cc1 [TCMDC-138521] | 1.427%
COc1ccc2nccc([C@@H](O)CN3CCC(NCc4cc5ccc(Cl)cc5[nH]4)CC3)c2c1 [TCMDC-140694] | 96.18%
C=C[C@H]1CN(CCCCCCC)CC[C@H]1CC(O)Cc1ccnc2cc(O)c(OC)cc12 (stereo partly drawn) [TCMDC-139963] | 16.88%
O=C(/C=C/c1ccc([N+](=O)[O-])cc1)N1CCC(NS(=O)(=O)c2ccc(F)cc2)CC1 [TCMDC-139441] | 26.45%
Cc1cc(C(F)(F)F)n2nc(C3CCN(Cc4cc(C)c(O)c(C)c4)C3)cc2n1 (stereo not shown) [TCMDC-124827] | 92.15%

Compound | % Inhibition
CC(C(=O)Nc1ccc(Br)cc1Br)N1CCN(C(=O)c2ccco2)CC1 (stereo not drawn) [TCMDC-124879] | -7.948%
Cc1[nH]c(C)c(-c2ccc(OCCSc3ccncc3)cc2)c(=O)c1Br [TCMDC-135220] | 64.24%
O=c1[nH]c(NCCCNCc2cc3c(Cl)cc(Cl)cc3[nH]2)nc2ccsc12 [TCMDC-139925] | -0.4742%
COCCNCc1ncsc1-c1ccc2c(Nc3cc(O)c(Cl)cc3F)ccnc2c1 [TCMDC-138441] | 3.438%
O=C(CCC1CCCC1)N(Cc1ccc(-c2ccc(CNCCc3ccccc3)cc2)cc1)C1CCCNC1 (stereo not shown) [TCMDC-141444] | 116.1%
CCCCCCOc1ccc(C(=O)NCCCC2CCN(CCCCCNC(=O)C=Cc3ccc(Cl)c(Cl)c3)CC2)cc1 [TCMDC-139575] | 7.423%
CCC(CC)N1CCN(CC(=O)Nc2ccc([N+](=O)[O-])cc2C(=O)Nc2cccc(OC)c2)CC1 [TCMDC-123679] | -23.44%
Cc1cc(N[C@@H](CC(C)C)C(=O)NCc2cccc(F)c2)nc(NCCc2ccc(F)cc2)n1 [TCMDC-134792] | 53.15%
CC(C)Cn1c(N)cc(=O)n(C)c1=O [TCMDC-123470] | 3.426%
O=C(COc1ccccc1)N(Cc1ccc(-c2ccc(CNC3Cc4ccccc4C3)cc2)cc1)C1CCNCC1 [TCMDC-141450] | 110%
CC[C@H]1CN2CC[C@H]1C[C@H]2[C@@H](O)c1cc(OCCCN(C)C)nc2ccc(OC)cc12 [TCMDC-131424] | 22.54%
Cc1c(S(=O)(=O)Nc2ccc3nccc(N4CC(C)NC(C)C4)c3c2)sc2ccc(Cl)cc12 (stereo not drawn) [TCMDC-139464] | 2.238%
Cn1cncc1C(=O)Nc1cccc(-c2cccc(-c3nc4ccc(F)cc4[nH]3)c2)c1 [TCMDC-137058] | 82.61%
O=C(Nc1cccc(CN2CCN(Cc3ccc(O)cc3)CC2)c1)c1ccc(Cl)c(Cl)c1 [TCMDC-134619] | -11.77%
CC1CCCCN1CCCNC(=O)c1cccc(-c2cc3cc(Cl)c(Cl)cc3[nH]2)c1 (stereo not drawn) [TCMDC-141291] | -28.41%
O=S(=O)(ON=C1CCc2ccccc21)c1ccc(Cl)cc1 [TCMDC-125427] | 20.26%
O=C(Nc1cccc(-c2nc3ccccc3[nH]2)c1)c1cccc(NC(=O)c2ccco2)c1 [TCMDC-125185] | 18.17%
CC(C)(C)OC(=O)N1CCN(c2ccccc2NC(=O)c2cccc(C(F)(F)F)c2Oc2ccc(F)cc2)CC1 [TCMDC-140951] | -16.31%
Cc1noc(C)c1-c1ccc2c(Nc3ccc(C#N)cc3)c(C(N)=O)cnc2c1 [TCMDC-136029] | 27.78%
OCC1CCN(Cc2ccc(-c3cccc(-c4nc5ccccc5[nH]4)c3)cc2)CC1 [TCMDC-132552] | 86.93%
C=CCn1c(SCC(=O)Nc2cc(C)ccc2OC)nc2sc(C)cc2c1=O [TCMDC-123737] | -0.9433%
Cc1cc(N2CCC(NS(=O)(=O)c3cccc4cccnc34)CC2)nc(Nc2cccc(C#N)c2)n1 [TCMDC-134212] | -0.7992%
O=[N+]([O-])c1ccc(C=NO)nc1 [TCMDC-131967] | 114.3%
